# Test results: PubChem BioAssay (NCI)
# “And” between values parts separate entries of the source, which are not always exact repeats. Identical values can stand only once. The panel holds about 83,000 compounds, 20% with a hit somewhere; the sample as a whole holds those more often.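 48-hour exposure, single concentration, 96-well plates; percent growth endpoint where 0 means no net growth. Active: below 10.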 The source made the active and inactive calls.
# Tested on: MDA-MB-468 breast
# Assay: NCI-60 one-dose screen, 48 h (100 = growth as untreated, 0 = no growth, -100 = all killed)
# Conditions: 10 µM unless noted
row,Compound,growth
1,O=C(Nc1nc(C(=O)N2CCN(C(c3ccccc3)c3ccccc3)CC2)cs1)c1ccc(NC2CCCCC2)c([N+](=O)[O-])c1,104% (inactive)
2,C#Cc1cccc(Nc2ncnc3ccc(NC(=O)c4ccccc4)cc23)c1,-28.5% (active)
3,Cc1ccc(CC(=O)O)c(C)c1,112% (inactive)
4,c1ccc2nc(Cn3cc[n+](Cc4ccc5ccccc5n4)c3)ccc2c1,1.53% (active)
5,CCCCS(=O)(=O)c1cc(Nc2ccc(O)c3c2C(=O)c2ccccc2C3=O)ccc1C,76.4% (inactive)
6,BrC1CC(Br)c2c1c1c(c3c2C(Br)CC3Br)C(Br)CC1Br (stereo not given),79% (inactive)
7,O=C1NC(=O)C2(CCc3ccccc32)N1 (stereo not given),106% (inactive)
8,O=C1C=CC[C@H](/C=C/c2ccccc2)O1,10.2% (inactive)
9,COc1c(B(O)O)cccc1-c1nc2c(F)cc3n[nH]c(C)c3c2c2c1CCCC2,-7.26% (active)
10,CCOC(=O)Nc1ccc2c3c(cccc13)-c1ccccc1-2,-11.5% (active)
11,Fc1ccc(Nc2ccc3c(OCCCN4CCOCC4)cccc3n2)cc1F,46.3% (inactive)
12,CC/C(Cc1ccccc1)=C(\c1ccc(OCCN2CCCC2)cc1)c1ccc(OC(C)=O)cc1,62.8% (inactive)
13,COc1ccc(Sc2[nH]c(C=O)c3ccccc23)cc1,9.32% (active)
14,CC(=O)O.CN1[CH-]N(Cc2ccc(C#N)cc2)c2ccccc21.[Ag+],97% (inactive)
15,COc1nc(OC)nc(-c2cc(-c3cc(OC)c(OC)c(OC)c3)no2)n1,104% (inactive)
16,COc1cccc(-c2nc3occn3c2-c2ccnc(NCCCNS(=O)(=O)c3ccc(C(F)(F)F)cc3)n2)c1,81.6% (inactive)
17,C=CCOC1=CC(=O)c2ccccc2C1=O,29.2% (inactive)
18,O=C(Nc1ccc(-n2cc(-c3ccncc3)c(-c3ccc(O)c(Cl)c3)n2)cc1)c1cc(Cl)cc(Cl)c1,50.6% (inactive)
19,O=S(=O)(Nc1ccc(Cl)c(Cl)c1)c1ccc(-c2cnc(C3CC3)o2)cc1,7.72% (active)
20,CCN(CC)c1cc(/C=C/c2ccc(OC)c(OC)c2)nc2cc(F)c(F)cc12,-32.6% (active)

row,Compound,growth
1,CC(C)(C)OC(=O)N1CCc2c(sc3ncnc(N/N=C/c4ccccc4Br)c23)C1,71.5% (inactive)
2,CCSc1nc(NC)c2cc(-c3ccc(C(F)(F)F)cc3)ccc2n1,110% (inactive)
3,Cc1ccc(-c2nc(C(Cl)Cl)nc3cc(C)nn23)cc1,-37.7% (active)
4,O=S(=O)(Nc1cc(Br)c(O)c2ccccc12)c1ccc(F)cc1,-48.5% (active)
5,CCCCNc1nc(NN2C(=O)c3cccc4cccc(c34)C2=O)nc(-n2cnc3ccccc32)n1,92.7% (inactive)
6,COc1ccc(C(=O)CSc2nnc(-c3cc(-c4ccccc4)nc4ccccc34)o2)cc1,104% (inactive)
7,Cc1nn(-c2ccc(Cl)cc2)c(=O)n1CCn1cnc2ccccc21,117% (inactive)
8,Cc1cc2ccccc2c(O)c1C#N,117% (inactive)
9,C[C@@H](Nc1c(C#N)cnc2ccc(-c3cnc(Cl)c(NS(C)(=O)=O)c3)cc12)c1ccccc1,-36% (active)
10,NC(Cc1ccccc1)C(=O)NC(Cc1ccccc1)C(=O)O (stereo not given),102% (inactive) and 92.8% (inactive)
11,O=C(Nc1cccc(-n2cc(-c3ccncc3)c(-c3ccc(O)c(Cl)c3)n2)c1)c1cccc(C(F)(F)F)c1,34.3% (inactive)
12,N#Cc1ccc(NC(=O)c2sc3nc4c(cc3c2N)C(=O)CCC4)cc1,97.6% (inactive)
13,CCCCCC(C)(CC(=O)O)CC(=O)O,95.3% (inactive)
14,OCCn1cc(-c2nc(-c3c[nH]c4ncccc34)cs2)c2cc(F)ccc21,-11.1% (active)
15,CC(C)(C)c1ccc(OC(=O)Nc2ccccc2)cc1,112% (inactive)
16,O=C(CSc1nnc(-c2cc3c([nH]c4ccccc43)c(-c3cccc(O)c3)n2)n1-c1ccccc1)c1ccccc1,63% (inactive)
17,Cc1c(C)c2c(c(C)c1OC(=O)CCC(=O)[O-])CCC(C)(CCCCCCCCCCC[P+](c1ccccc1)(c1ccccc1)c1ccccc1)O2 (stereo not given),-70.4% (active)
18,C/C(=N\NC(=O)CSc1nc2ccccc2c(=O)n1Cc1ccc(S(N)(=O)=O)cc1)c1ccc(F)cc1,114% (inactive)
19,CCOC(=O)C1=C(C)NC(=O)NC1c1c(Cl)n(-c2ccccc2)c2ccccc12 (stereo not given),58.3% (inactive)
20,COc1cc2nc(Nc3cccc(F)c3)nc(Nc3cc(C)[nH]n3)c2cc1OC,-76.6% [20 µM] (active)
